T cruzi growth-1: inhibitors of T. cruzi proliferation; T. cruzi beta-gal in NIH3T3, GalScreen luminescence, 90 h; inhibition, % at 8.34 µM; hit rate 5.9% among 77,000; AID 624255;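 active means mean inhibition above about 93%, with at least 55% of replicates each passing it, limit read from the data, passing the limit was not always enough; inconclusive means only one of those two conditions holds; inactive means neither condition holds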
C diff HTS: C. difficile growth inhibition | Clostridium difficile clinical isolate growth, OD600, 24 h; hits give low values | growth activity, negative = inhibition, % at 16 µg/mL (by protocol) | hit rate 0.25% among 86,000 | AID 1259249;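 active means mean growth activity at or below -80% and every replicate also at or below -80%; inconclusive means mean at or below -80% but some replicate above -80%; inactive means mean growth activity above -80%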
Pf Dd2 growth: P. falciparum Dd2 growth inhibition. AID 1159554. SYBR Green, 72 h; hits give low values. activity change, % at 10 µM. hit rate 2.3% among 94,000; in the data active means activity change below about -80%; inconclusive means no clear call, values can overlap the other calls
T cruzi growth-2: inhibitors of T. cruzi proliferation | AID 651739 | hit rate 72% among 5,600 | T. cruzi beta-gal in NIH3T3, GalScreen luminescence, 90 h | shares compounds with T cruzi growth-1 | inhibition, % at 8.35 µM;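 active means mean replicate inhibition above about 95% and at least 55% of replicates individually reaching it, limit read from the data; inconclusive means only one of the two criteria is met; inactive means neither criterion is met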
T cruzi growth-3: Trypanosoma cruzi proliferation inhibition | shares compounds with T cruzi growth-1 | T. cruzi beta-gal in NIH3T3, GalScreen luminescence, 90 h | inhibition, % at 2.09 µM | hit rate 21% among 5,600 | AID 651740;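 active means mean inhibition above about 95%, with at least 55% of replicates also reaching it, limit read from the data; inconclusive means meets just one of the two conditions; inactive means meets neither condition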
3T3 cytotox: NIH/3T3 (mouse) viability loss; cytotoxicity (signal decrease), % at 8.35 µM; NIH/3T3 viability, CellTiter-Glo ATP luminescence, 90 h; hit rate 14% among 5,600; shares compounds with T cruzi growth-1;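 active means mean signal decrease across replicates above about 35% based on untreated-well scatter, with enough replicates individually passing, limit read from the data; inconclusive means no rule stated though some were filed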
3T3 cytotox 2: cytotoxicity in mouse NIH/3T3 fibroblasts | NIH/3T3 viability, CellTiter-Glo ATP luminescence, 90 h | hit rate 56% among 5,600 | inhibition, % at 24.9 µM | shares compounds with T cruzi growth-1;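 active means mean loss of cell viability signal at or above a set limit, and enough replicates individually reaching it; inconclusive means meets only the mean limit or only the replicate share; inactive means meets neither condition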
A number is an active result; – = inactive; ? = inconclusive; · = not tested or not shown. An excerpt weighted towards active compounds, which were near 6.7% of everything screened.

SMILES	T cruzi growth-1	C diff HTS	Pf Dd2 growth	T cruzi growth-2	T cruzi growth-3	3T3 cytotox	3T3 cytotox 2
C[C@H](CO)N1C[C@H](C)[C@H](CN(C)S(=O)(=O)c2ccsc2)OCc2ccccc2-c2c(n(C)c3ccccc23)C1=O	–	–	–	·	·	·	·
COc1cccc(NC(=O)N[C@@H]2C=C[C@H](CC(=O)N3CCN(C)CC3)O[C@H]2CO)c1	–	–	–	·	·	·	·
O=C(C[C@@H]1CC[C@H]2[C@@H](COC[C@@H](O)CN2Cc2ccc(Oc3ccccc3)cc2)O1)N1CCCCC1	–	–	–	·	·	·	·
O=C(C[C@H]1C=C[C@H](NC(=O)c2ccc3c(c2)OCO3)[C@H](CO)O1)NCc1ccc(F)cc1	·	–	–	·	·	·	·
C[C@H]1CN([C@@H](C)CO)C(=O)c2cccc(NC(=O)C3CCCCC3)c2O[C@H]1CN(C)Cc1ccc(-c2ccccc2)cc1	–	–	–	·	·	·	·
COc1ccccc1C#Cc1ccc2c(c1)[C@@H]1[C@@H](CCN1C(=O)c1ccccc1)[C@H](CO)N2	·	–	–	·	·	·	·
C[C@@H]1CCCCO[C@@H](CN(C)Cc2ccc(C(F)(F)F)cc2)[C@@H](C)CN([C@@H](C)CO)C(=O)c2cc(NC(=O)Nc3ccc(F)cc3)ccc2O1	108	·	–	98	107	–	–
O=C(Nc1ccc(F)cc1)N1CCCCN2[C@@H](CO)[C@H](c3ccc(-c4ccccc4F)cc3)[C@@H]2C1	105.7	–	–	–	–	55.2	104.1
Cc1ccc(S(=O)(=O)Nc2ccc3c(c2)CC(=O)N([C@H](C)CO)C[C@H](C)[C@H](CN(C)Cc2ccc4c(c2)OCO4)O3)cc1	–	–	–	·	·	·	·
COc1ccc(NC(=O)Nc2ccc3c(c2)C(=O)N([C@H](C)CO)C[C@@H](C)[C@@H](CN(C)C(=O)NC2CCCCC2)O3)cc1	–	–	–	·	·	·	·
COc1ccccc1NC(=O)N1C[C@H]2[C@@H](c3ccccc31)[C@@H](CO)N2C(=O)c1ccccc1	–	–	–	·	·	·	·
CCCC#Cc1ccc([C@@H]2[C@@H](CO)N3CCCCN(Cc4cccnc4)C[C@H]23)cc1	?	–	–	102	–	–	82
C[C@H]1CN([C@@H](C)CO)C(=O)c2cc(C#CCN(C)C)cnc2O[C@@H]1CN(C)Cc1ccc(-c2ccccc2)cc1	108	–	·	107	–	–	103
C[C@@H]1CN([C@H](C)CO)S(=O)(=O)c2ccc(-c3ccc(C#N)cc3)cc2O[C@@H]1CN(C)Cc1cccc(F)c1	·	–	–	·	·	·	·
COc1cccc(C#Cc2ccc3c(c2)O[C@@H](CN(C)C(C)=O)[C@H](C)CN([C@@H](C)CO)S3(=O)=O)c1	?	–	–	107	–	?	35
COc1cccc(-c2ccc([C@H]3[C@@H](CO)N4CCCCN(C(=O)NC(C)C)C[C@H]34)cc2)c1	117	–	–	108	–	–	61
Cc1ccc(S(=O)(=O)N(C)C[C@H]2Oc3cc(C#Cc4ccccc4)ccc3S(=O)(=O)N([C@@H](C)CO)C[C@@H]2C)cc1	·	–	–	·	·	·	·
C[C@H](O)C#Cc1ccc([C@H]2[C@@H](CO)N3CCCCN(C(=O)c4ccncc4)C[C@@H]23)cc1	–	–	–	·	·	·	·
COc1ccc(S(=O)(=O)N2CC[C@@H]3[C@H]2c2cc(-c4cccc(C#N)c4)ccc2N[C@@H]3CO)cc1	–	–	–	·	·	·	·
COc1ccc(CN(C)C[C@H]2Oc3ccc(NS(=O)(=O)c4ccccc4)cc3C(=O)N([C@H](C)CO)C[C@@H]2C)cc1	·	–	–	·	·	·	·
C[C@@H]1CCCCO[C@@H](CN(C)C(=O)c2ccccc2)[C@H](C)CN([C@@H](C)CO)C(=O)c2cc(NC(=O)Nc3ccc(C(F)(F)F)cc3)ccc2O1	102.2	–	–	105.2	107.8	–	–
CCC(=O)N1CC2(C1)[C@H](c1ccccc1)[C@H](CO)N2CC1CCOCC1	·	–	–	·	·	·	·
COc1ccc(CNC(=O)C[C@H]2C[C@@H]3c4cc(NS(=O)(=O)c5ccc(F)cc5)ccc4O[C@@H]3[C@H](CO)O2)cc1	–	–	–	·	·	·	·
O=C(C[C@@H]1CC[C@@H]2[C@H](COC[C@@H](O)CN2C(=O)Nc2cccc(Cl)c2)O1)N1CCCCC1	109	–	–	–	–	–	–
COc1ccccc1C#Cc1ccc([C@@H]2[C@@H](CO)N3CCCCN(C(=O)C4CCC4)C[C@@H]23)cc1	–	–	–	·	·	·	·
SMILES	T cruzi growth-1	C diff HTS	Pf Dd2 growth	T cruzi growth-2	T cruzi growth-3	3T3 cytotox	3T3 cytotox 2
COc1ccc(CN(C)C[C@@H]2OCCCC[C@@H](C)Oc3ccc(NC(=O)Nc4ccc(F)cc4)cc3C(=O)N([C@H](C)CO)C[C@H]2C)cc1	?	–	–	97	111	–	105
C[C@@H]1CN([C@H](C)CO)S(=O)(=O)c2ccc(C#Cc3ccccc3)cc2O[C@@H]1CN(C)S(=O)(=O)c1ccccc1F	122	–	–	105	106	–	52
C[C@@H]1CN([C@@H](C)CO)C(=O)c2cc(NS(=O)(=O)c3ccccc3)ccc2O[C@@H](C)CCCCO[C@@H]1CN(C)C(=O)Nc1ccc2c(c1)OCO2	–	–	–	·	·	·	·
C[C@@H]1CN([C@H](C)CO)S(=O)(=O)c2ccc(-c3ccccc3F)cc2O[C@@H]1CN(C)C	–	–	–	·	·	·	·
C[C@@H]1CCCCO[C@H](CN(C)S(=O)(=O)c2ccc(Cl)cc2)[C@H](C)CN([C@@H](C)CO)C(=O)c2cc(NC(=O)Nc3cccc4ccccc34)ccc2O1	101	–	–	109	104	–	–
C/C=C/c1ccc([C@H]2[C@H]3CN(Cc4ccc(C(=O)OC)cc4)CC(=O)N3[C@H]2CO)cc1	·	–	–	·	·	·	·
C[C@H]1CN([C@@H](C)CO)C(=O)c2cc(NC(=O)CCCN(C)C)ccc2O[C@H]1CN(C)S(=O)(=O)c1cn(C)cn1	–	–	–	·	·	·	·
COCc1cn(CC[C@H]2CC[C@H](NC(=O)Nc3ccc(F)cc3)[C@@H](CO)O2)nn1	–	–	–	·	·	·	·
C[C@@H]1CN([C@@H](C)CO)C(=O)c2cc(-c3ccccc3F)cnc2O[C@@H]1CN(C)C	–	–	–	·	·	·	·
C[C@H]1CN([C@@H](C)CO)C(=O)Cc2cc(NS(=O)(=O)c3cccs3)ccc2O[C@@H]1CN(C)S(=O)(=O)c1ccc(Cl)cc1	–	–	–	·	·	·	·
CCCC(=O)Nc1ccc2c(c1)C(=O)N(C)[C@H]1CC[C@@H](CC(=O)NCCN3CCCCC3)O[C@H]1CO2	99	–	–	98	–	–	–
CN1c2ccc(-c3cccc(F)c3)cc2[C@@H]2[C@@H](CCN2C(=O)C2CCOCC2)[C@H]1CO	–	–	–	·	·	·	·
COc1ccc(NC(=O)O[C@H](c2ccc(OCCO)cc2)[C@@H](C)CCO)cc1	·	–	·	·	·	·	·

From PubChem
